Data as given in PubChem BioAssay (EPA / NIEHS).
Inconclusive results are not listed. Calls of active or inactive are those of the source. The calls were made as follows, unless noted: active = hit-call score of the fitted dose curve at least 0.9, where 1 is the maximum; inactive = score below 0.9.

Assays:
[1] = target: guinea pig Leukotriene D4 Receptor (LTD4), CYSLTR1 (gene 100135514) (UniProt Q2NNR5); assay: NVS_GPCR_gLTD4: NovaScreen (NVS) G Protein-Coupled Receptor Assay for guinea pig Leukotriene D4 Receptor (LTD4) (AID 2283248; active = hit-call score of the fitted dose curve at least 0.9, where 1 is the maximum)
guinea pig Leukotriene D4 Receptor (LTD4), CYSLTR1 (gene 100135514), sequence (Q2NNR5 whole entry, looked up): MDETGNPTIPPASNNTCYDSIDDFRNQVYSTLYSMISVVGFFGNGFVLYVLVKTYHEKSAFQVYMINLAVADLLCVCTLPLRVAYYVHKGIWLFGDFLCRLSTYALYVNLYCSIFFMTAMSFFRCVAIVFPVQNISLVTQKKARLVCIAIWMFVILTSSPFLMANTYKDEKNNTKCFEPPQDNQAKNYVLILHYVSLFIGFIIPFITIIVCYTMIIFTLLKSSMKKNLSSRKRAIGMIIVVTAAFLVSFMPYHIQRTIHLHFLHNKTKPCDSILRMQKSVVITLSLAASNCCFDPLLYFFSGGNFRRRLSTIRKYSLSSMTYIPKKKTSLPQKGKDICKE
In short: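 Radioligand displacement on guinea pig lung membranes, 1 h incubation, filtration and scintillation counting; DMSO as negative control. Duplicate 25 uM primary screen, then singleton concentration-response up to 50 uM.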

[2] = CEETOX_H295R_11DCORT_noMTC: CeeTox H295R High-throughput Steroidogenesis Assay for 11-Deoxycortisol (11DCORT), maximum tolerated concentration (MTC) filtered results only (AID 2283911); settings: actives raise or lower the signal
In short: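 Steroidogenesis was stimulated in H295R cells with 10 uM forskolin for 48 h before a 48 h chemical exposure. Secreted 11-deoxycortisol was measured by tandem mass spectrometry and fitted bidirectionally against DMSO controls.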

[3] = CEETOX_H295R_OHPREG_noMTC: CeeTox H295R High-throughput Steroidogenesis Assay for OH-Pregnenolone (OHPREG), maximum tolerated concentration (MTC) filtered results only (AID 2283912); settings: actives raise or lower the signal
In short: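 Steroidogenesis in H295R cells (OECD 456, modified): after 48 h forskolin priming and 48 h chemical treatment, secreted 17alpha-hydroxypregnenolone is measured by HPLC-MS/MS. Activity is fitted in both directions against DMSO; concentrations are not filtered by MTT-based MTC.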

[4] = CEETOX_H295R_OHPROG_noMTC: CeeTox H295R High-throughput Steroidogenesis Assay for OH-Progesterone (OHPROG), maximum tolerated concentration (MTC) filtered results only (AID 2283914); settings: actives raise or lower the signal
In short: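 Forskolin 10 uM, 48 h prestim → test cmpd in DMSO (0.1% final), 48 h → medium MTBE extraction → LC-MS/MS quant of 17alpha-OH-progesterone. Bidirectional fit vs DMSO; no MTT-based MTC filtering.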

[5] = CEETOX_H295R_ANDR_noMTC: CeeTox H295R High-throughput Steroidogenesis Assay for Androstenedione (ANDR), maximum tolerated concentration (MTC) filtered results only (AID 2283915); settings: actives raise or lower the signal
In short: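 H295R cells, passage 10 or below, prestimulated 48 h with 10 uM forskolin, then exposed 48 h to chemical in 0.1% DMSO. Medium androstenedione extracted with MTBE, quantified by HPLC-MS/MS; concentrations not MTC-filtered; bidirectional fit versus DMSO.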

[6] = CEETOX_H295R_CORTISOL_noMTC: CeeTox H295R High-throughput Steroidogenesis Assay for Cortisol, maximum tolerated concentration (MTC) filtered results only (AID 2283916); settings: actives raise or lower the signal
In short: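 Cortisol secretion measured by LC-MS/MS after 48 h chemical treatment (final 0.1% DMSO) of forskolin-primed (10 uM, 48 h) H295R cells; gain or loss fitted relative to DMSO, without maximum-tolerated-concentration filtering.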

[7] = CEETOX_H295R_CORTIC_noMTC: CeeTox H295R High-throughput Steroidogenesis Assay for Corticosterone (CORTIC), maximum tolerated concentration (MTC) filtered results only (AID 2283917); settings: actives raise or lower the signal
In short: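 Following OECD 456 with minor changes, H295R cultures received 10 uM forskolin for 48 h, then test chemical at 0.1% DMSO for 48 h. Media steroids were extracted and measured by LC-MS/MS.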

[8] = CEETOX_H295R_DOC_noMTC: CeeTox H295R High-throughput Steroidogenesis Assay for DOC, maximum tolerated concentration (MTC) filtered results only (AID 2283918); settings: actives raise or lower the signal
In short: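 11-Deoxycorticosterone secreted by human adrenal H295R cells quantified by HPLC-MS/MS after 48 h chemical exposure (0.1% DMSO), following 48 h 10 uM forskolin prestimulation. Concentrations not filtered by MTT-derived MTC; bidirectional fitting.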

[9] = CEETOX_H295R_PROG_noMTC: CeeTox H295R High-throughput Steroidogenesis Assay for Progesterone (PROG), maximum tolerated concentration (MTC) filtered results only (AID 2283920); settings: actives raise or lower the signal
In short: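 H295R cells; forskolin 10 uM x 48 h prestim; test cpd 48 h, 0.1% DMSO final; media progesterone via LC-MS/MS; bidirectional fit vs DMSO; no MTT-based MTC filter applied.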

[10] = CEETOX_H295R_TESTO_noMTC: CeeTox H295R High-throughput Steroidogenesis Assay for Testosterone (TESTO), maximum tolerated concentration (MTC) filtered results only (AID 2283924); settings: actives raise or lower the signal
In short: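 H295R cells prestimulated 48 h with 10 uM forskolin, then exposed 48 h to chemicals in 0.1% DMSO final. Testosterone in medium quantified by MTBE extraction and HPLC-MS/MS; bidirectional fit versus DMSO, concentrations […] filtered by MTT-based maximum tolerated concentration.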

[11] = CCTE_Deisenroth_H295R-HTRF_384WELL_ESTRADIOL: CCTE's H295R-HTRF Assay Evaluation of Estradiol Concentration, Deisenroth Lab (AID 2284361); settings: actives raise or lower the signal
In short: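 H295R cells exposed 48 h to chemicals at 0.001 - 100 uM final (nine points, triplicate); estradiol in conditioned medium measured by HTRF immunoassay, fitted bidirectionally versus DMSO. Viability by CellTiter-Glo on same plates.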

[12] = CCTE_Deisenroth_H295R-HTRF_384WELL_TESTOSTERONE: CCTE's H295R-HTRF Assay Evaluation of Testosterone Concentration, Deisenroth Lab (AID 2284373); settings: actives raise or lower the signal
In short: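 H295R cells were acclimated 24 h, then exposed 48 h to nine concentrations (0.001–100 uM final) in technical triplicate, n=5. Testosterone in conditioned medium was measured by HTRF (em 620/665 nm). Fitting was bidirectional versus DMSO; CellTiter-Glo viability ran on the same plates.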

[13] = CCTE_Deisenroth_H295R-HTRF_384WELL_CTOX: Cytotoxicity Assessment in CCTE's H295R-HTRF Assay, Deisenroth Lab (AID 2284380; active = hit-call score of the fitted dose curve at least 0.9, where 1 is the maximum)
In short: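 H295R adrenocortical carcinoma cells plated 24 h, then exposed 48 h to nine-point series 0.001–100 uM final, triplicate, n=5. ATP measured by CellTiter-Glo 2.0 luminescence on same plates after medium collection; loss versus DMSO.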

[14] = target: rat CYP2A1, Cyp2a1 (gene 24894) (UniProt P11711); assay: NVS_ADME_rCYP2A1: NovaScreen (NVS) CYP450-related Enzyme Activity (ADME) Assay for rat CYP2A1 (AID 2283114)
rat CYP2A1, Cyp2a1 (gene 24894), sequence (P11711 whole entry, looked up): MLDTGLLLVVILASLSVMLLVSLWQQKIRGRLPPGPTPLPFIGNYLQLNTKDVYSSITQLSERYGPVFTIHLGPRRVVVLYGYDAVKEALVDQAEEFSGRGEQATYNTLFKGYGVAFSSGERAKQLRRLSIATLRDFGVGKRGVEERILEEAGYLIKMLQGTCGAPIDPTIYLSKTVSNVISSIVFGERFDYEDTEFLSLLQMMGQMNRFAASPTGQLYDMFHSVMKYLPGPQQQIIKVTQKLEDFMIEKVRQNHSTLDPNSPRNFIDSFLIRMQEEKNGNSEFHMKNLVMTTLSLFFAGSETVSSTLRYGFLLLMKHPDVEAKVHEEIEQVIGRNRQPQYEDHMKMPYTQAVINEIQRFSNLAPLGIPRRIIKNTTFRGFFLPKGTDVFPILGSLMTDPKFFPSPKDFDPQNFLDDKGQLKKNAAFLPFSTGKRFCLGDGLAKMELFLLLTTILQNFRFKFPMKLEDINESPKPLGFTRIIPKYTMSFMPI
In short: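 Recombinant rat CYP2A1, cell-free, fluorogenic substrate turnover read by fluorescence intensity 0.75 h after dosing. Primary screen at 10 uM in duplicate; actives rerun as concentration-response up to 20 uM; loss of signal versus acetonitrile control.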

[15] = target: rat Monoamine Oxidase, MAO-B, Central (MAOBC), Maob (gene 25750) (UniProt P19643); assay: NVS_ENZ_rMAOBC: NovaScreen (NVS) Enzymatic Assay for rat Monoamine Oxidase, MAO-B, Central (MAOBC) (AID 2283238; active = hit-call score of the fitted dose curve at least 0.9, where 1 is the maximum)
rat Monoamine Oxidase, MAO-B, Central (MAOBC), Maob (gene 25750), sequence (P19643 whole entry, looked up): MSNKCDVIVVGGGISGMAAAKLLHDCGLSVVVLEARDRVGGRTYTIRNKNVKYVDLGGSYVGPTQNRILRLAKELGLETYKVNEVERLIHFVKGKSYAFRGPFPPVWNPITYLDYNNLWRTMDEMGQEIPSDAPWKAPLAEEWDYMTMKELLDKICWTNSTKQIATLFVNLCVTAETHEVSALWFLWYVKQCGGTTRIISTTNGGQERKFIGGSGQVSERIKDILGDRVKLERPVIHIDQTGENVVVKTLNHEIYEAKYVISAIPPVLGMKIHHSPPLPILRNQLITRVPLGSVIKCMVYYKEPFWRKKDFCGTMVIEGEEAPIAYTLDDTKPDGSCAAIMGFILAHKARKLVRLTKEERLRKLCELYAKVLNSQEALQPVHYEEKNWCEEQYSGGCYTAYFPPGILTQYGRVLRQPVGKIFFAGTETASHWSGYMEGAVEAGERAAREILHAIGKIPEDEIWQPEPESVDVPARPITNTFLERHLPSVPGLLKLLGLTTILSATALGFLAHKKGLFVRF
In short: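 Compounds were first tested in duplicate at 25 uM against MAO-B from rat brain tissue; those passing the inhibition threshold were retested in concentration series up to 50 uM. Radiodetection by scintillation counting at 1.17 h, analysed against DMSO baseline.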

[16] = test system: chicken Androgen Receptor (AR), gene 422165; assay: ATG_chAR_XSP1: Attagene TRANS-FACTORIAL Multi-Species (XSP1) HepG2 Assay for chicken Androgen Receptor (AR) (AID 2283768; active = hit-call score of the fitted dose curve at least 0.9, where 1 is the maximum)
In short: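 HepG2 cells transiently transfected with multiplexed GAL4-UAS reporter units expressing chimeric chicken AR-Gal4; 3 nM 6-alpha-fluorotestosterone for partial AR stimulation; 24 h after dosing, reporter mRNA by RT-PCR and capillary electrophoresis, gain-of-signal versus DMSO.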

[17] = test system: turtle Androgen Receptor (AR), gene 101947425; assay: ATG_trAR_XSP1: Attagene TRANS-FACTORIAL Multi-Species (XSP1) HepG2 Assay for turtle Androgen Receptor (AR) (AID 2283786; active = hit-call score of the fitted dose curve at least 0.9, where 1 is the maximum)
In short: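 HepG2 cells transiently transfected with a turtle AR–GAL4 chimera and GAL4-UAS reporter, co-treated with 3 nM 6-alpha-fluorotestosterone for partial stimulation. Reporter mRNA is quantified at 24 h by RT-PCR and capillary electrophoresis, gain-of-signal versus DMSO.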

[18] = target: Estrogen receptor beta (Homo sapiens) (UniProt Q92731); assay: ATG_hERb_XSP1: Attagene TRANS-FACTORIAL Multi-Species (XSP1) HepG2 Assay for human Estrogen Receptor (ESR2) (AID 2283788; active = hit-call score of the fitted dose curve at least 0.9, where 1 is the maximum)
Estrogen receptor beta (Homo sapiens), sequence (Q92731 whole entry, looked up, the tested form may be a part): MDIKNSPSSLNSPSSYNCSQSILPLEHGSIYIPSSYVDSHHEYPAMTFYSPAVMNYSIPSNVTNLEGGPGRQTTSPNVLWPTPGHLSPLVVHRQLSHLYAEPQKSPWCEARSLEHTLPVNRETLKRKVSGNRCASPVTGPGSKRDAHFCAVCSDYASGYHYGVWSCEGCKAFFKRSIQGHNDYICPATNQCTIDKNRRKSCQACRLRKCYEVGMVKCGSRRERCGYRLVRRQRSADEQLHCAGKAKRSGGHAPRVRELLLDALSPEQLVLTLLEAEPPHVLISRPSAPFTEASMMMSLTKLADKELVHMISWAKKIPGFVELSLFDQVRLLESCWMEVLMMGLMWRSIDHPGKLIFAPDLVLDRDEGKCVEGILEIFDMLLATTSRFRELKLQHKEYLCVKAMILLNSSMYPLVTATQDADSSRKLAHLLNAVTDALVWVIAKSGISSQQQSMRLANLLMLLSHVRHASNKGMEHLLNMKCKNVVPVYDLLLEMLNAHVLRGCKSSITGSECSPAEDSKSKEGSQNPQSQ
In short: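 Measured endpoint is transcriptional gain of signal from a GAL4-UAS reporter controlled by chimeric ERβ in HepG2 liver cells. Exposure lasts 24 h alongside 3 nM 6-alpha-fluorotestosterone, with DMSO as negative control.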

[19] = target: Thyroid hormone receptor alpha (Rattus norvegicus) + Thyroid hormone receptor beta (Rattus norvegicus) (UniProt P18113+P63059); assay: TOX21_TR_LUC_GH3_Agonist_Followup: Tox21 GH3 Thyroid Hormone Receptor Agonism Luciferase Follow-Up Assay (AID 2283939; active = hit-call score of the fitted dose curve at least 0.9, where 1 is the maximum)
Thyroid hormone receptor alpha (Rattus norvegicus) + Thyroid hormone receptor beta (Rattus norvegicus), sequence (P63059 whole entry, looked up): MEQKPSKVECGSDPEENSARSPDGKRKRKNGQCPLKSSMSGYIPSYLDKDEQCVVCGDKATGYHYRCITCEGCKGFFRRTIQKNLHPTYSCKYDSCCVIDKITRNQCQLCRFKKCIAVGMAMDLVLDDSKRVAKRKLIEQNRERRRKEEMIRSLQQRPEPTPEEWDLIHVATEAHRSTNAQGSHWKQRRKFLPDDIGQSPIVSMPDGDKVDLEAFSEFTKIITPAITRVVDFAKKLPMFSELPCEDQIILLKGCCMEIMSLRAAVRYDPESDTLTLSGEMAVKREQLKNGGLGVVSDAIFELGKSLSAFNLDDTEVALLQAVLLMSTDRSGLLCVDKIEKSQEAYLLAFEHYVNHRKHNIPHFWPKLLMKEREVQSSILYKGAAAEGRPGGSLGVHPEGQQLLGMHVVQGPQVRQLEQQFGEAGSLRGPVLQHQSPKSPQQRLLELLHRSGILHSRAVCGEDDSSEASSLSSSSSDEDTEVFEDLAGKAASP
Thyroid hormone receptor alpha (Rattus norvegicus) + Thyroid hormone receptor beta (Rattus norvegicus), sequence (P18113 whole entry, looked up): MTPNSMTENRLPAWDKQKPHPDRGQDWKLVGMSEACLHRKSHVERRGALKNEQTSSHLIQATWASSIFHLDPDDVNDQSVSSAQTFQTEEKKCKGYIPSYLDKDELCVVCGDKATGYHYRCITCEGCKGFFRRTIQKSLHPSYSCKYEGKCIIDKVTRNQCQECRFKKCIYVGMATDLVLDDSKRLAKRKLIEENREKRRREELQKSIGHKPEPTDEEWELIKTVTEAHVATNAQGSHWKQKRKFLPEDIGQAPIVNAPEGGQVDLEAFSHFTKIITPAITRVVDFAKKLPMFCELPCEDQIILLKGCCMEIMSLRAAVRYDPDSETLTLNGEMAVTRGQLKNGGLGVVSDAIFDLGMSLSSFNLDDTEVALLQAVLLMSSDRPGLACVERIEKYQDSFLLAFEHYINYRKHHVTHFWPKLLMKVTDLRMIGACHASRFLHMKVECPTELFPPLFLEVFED
In short: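 Rat GH3 cells (1,500/well) in serum-free assay medium, treated with 15-point series, 92 uM to 5 nM final, for 24 h at 37C. Luciferase via ONE-Glo luminescence; gain of signal fitted against DMSO, T3 positive control.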

THRA (gene 7067) = THRA (gene 7067) (UniProt P10827); assay: TOX21_TRA_COA_Agonist_Followup_ratio: Tox21 Thyroid Hormone Receptor alpha Agonism through Coactivator Recruitment Follow-Up Assay, Ratio (AID 2283948)
THRA (gene 7067), sequence (P10827 whole entry, looked up, the tested form may be a part): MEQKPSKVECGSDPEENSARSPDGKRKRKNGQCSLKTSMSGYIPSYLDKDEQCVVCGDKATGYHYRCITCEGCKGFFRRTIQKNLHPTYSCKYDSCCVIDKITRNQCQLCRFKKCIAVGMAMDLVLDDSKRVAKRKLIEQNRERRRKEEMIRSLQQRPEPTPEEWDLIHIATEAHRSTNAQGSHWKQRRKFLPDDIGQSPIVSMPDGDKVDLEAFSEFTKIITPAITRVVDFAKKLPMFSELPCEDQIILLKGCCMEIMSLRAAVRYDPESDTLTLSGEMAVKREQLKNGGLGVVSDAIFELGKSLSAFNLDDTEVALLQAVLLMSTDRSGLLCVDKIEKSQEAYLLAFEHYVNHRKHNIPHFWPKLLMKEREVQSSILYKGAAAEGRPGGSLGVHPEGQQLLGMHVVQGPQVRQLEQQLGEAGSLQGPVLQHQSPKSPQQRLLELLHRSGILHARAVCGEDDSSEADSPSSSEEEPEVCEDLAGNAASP
In short: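 Follow-up specificity assay in which TRα ligand-binding domain, expressed as a GST fusion, recruits a fluorescein-labelled SRC-2 peptide. Energy transfer from a terbium anti-GST antibody gives the acceptor/donor ratio, fitted upward relative to DMSO.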

## S=c1[nH]c2ccccc2[nH]1
[1]
  outcome: inactive

## C[C@]12CC[C@H](O)C[C@H]1CC[C@@H]1[C@@H]2C[C@@H](O)[C@]2(C)[C@@H](C3=CC(=O)OC3)CC[C@]12O
[2]
  AC50: 5.79 µM (active)
[3]
  AC50: 1.28 µM (active)
[4]
  AC50: 5.47 µM (active)
[5]
  AC50: 5.44 µM (active)
[6]
  AC50: 4.34 µM (active)
[7]
  AC50: 3.91 µM (active)
[8]
  AC50: 10.8 µM (active)
[9]
  AC50: 10.7 µM (active)
[10]
  AC50: 4.25 µM (active)

## C[C@]12CC[C@H]3[C@@H](CC[C@@]45O[C@@H]4C(O)=C(C#N)C[C@]35C)[C@@H]1CC[C@@H]2O
[11]
  AC50: 3.06 µM (active)
[12]
  AC50: 19 µM (active)
[13]
  outcome: inactive

## CC(Cc1ccc(C(C)(C)C)cc1)CN1C[C@@H](C)O[C@@H](C)C1 (stereo not given in full)
[14]
  AC50: 3.26 µM (active)
[15]
  AC50: 14.1 µM (active)

## CC(C)CCCCCCCOC(=O)c1ccccc1C(=O)OCCCCCCCC(C)C
[16]
  outcome: inactive
[17]
  outcome: inactive
[18]
  outcome: inactive
[19]
  outcome: inactive
THRA (gene 7067)
  outcome: inactive
